# Where “and” joins values, the source holds several entries; their conditions need not be identical. Identical values can stand only once. Records with an inconclusive call do not appear. A call without a number means that no potency is given here. Calls of active or inactive are those of the source. Calls follow the shape of the dose curve; as a rule, active = well fitted cell-killing curve with a large enough effect; inconclusive = small, poorly fitted or top-dose-only effect, or effect the other way; inactive = flat fitted curve, though single readings scatter.
# Assay: qHTS for Inhibitors of Ubiquitin-specific Protease USP2a Using CHOP2 as the Reporter: Cytotox Assay (AID 652170); also: nearly all actives have a fitted effect of over 70% in size
# Settings: HCT116 viability, CellTiter-Glo luminescence, 72 h; series mostly up to 46.1 µM
# Source text: Homeostasis of cellular proteins is maintained through a combination of synthesis and degradation. The pathway that accounts for the majority of protein degradation is the ubiquitin-proteasomal pathway. Ubiquitin (Ub) is highly conserved in all cells and the generation of a multi-Ub chain typically targets proteins for degradation by the proteasome. However, ubiquitination is highly reversible and dynamic. Deubiquitination, the reverse process, is catalyzed through the action of enzymes referred to as isopeptidases or deubiquitinating enzymes (DUBs). This group of enzymes is collectively responsible for maintaining adequate pools of free ubiquitin and regulating the ubiquitination status of cellular proteins. The class of DUBs referred to as the ubiquitin-specific proteases (USP) family functions endoproteolytically to cleave Ub chains from a wide range of protein substrates. USP2a deubiquitinates fatty acid synthase (FASN) which has recently been identified as an emerging oncology target. To identify inhibitors of USP2a a cell-free qHTS assay was employed. Confirmed qHTS active compounds were tested for cytoxicity in HCT116 cells (human colon cancer cells) using the Cell Titer Glo luciferase-coupled ATP detection system from Promega. This assays monitors cell proliferation by quantitating the amount of ATP present by luciferase, which in the presence of ATP converts […]. A compound that inhibits cell proliferation would result in a decrease in luminescence. The data were normalized to control columns representing maximum signal (cells with DMSO) and background (no cells with DMSO). The cells were cultured in DMEM with 10% FBS and plated in white solid-bottom tissue-culture treated plates. NIH Molecular Libraries Probe Centers Network [MLPCN] NIH Chemical Genomics Center [NCGC] MLSCN Grant: MH079852 PI Name: Benjamin Nicholson, Progenra Inc, Malvern, PA
# 5 uL of HCT116 (600 cells/well) were plated into a 1536 well plate and then incubated for 6 hr at 37 deg C, 5% CO2. Compounds are added through pinning before the plate is incubated for 72 hr at 37 deg C, 5% CO2. Then, 3 uL of Cell Titer Glo is added, the plate is left at RT for 10 min, before luminescence is detected using the ViewLux.
# Potency is read from the fitted curve at half-maximal effect.
row,Structure (SMILES),Potency
1,O=c1[nH]c(CCl)nc2sc3c(c12)CCC3,14.8 µM (active)
2,Cc1ccc(-c2cc(C(=O)Nc3ccccc3)c3ccccc3n2)cc1C,inactive
3,Cc1ccc(S(=O)(=O)NCC(=O)Nc2nc(-c3ccccc3)cs2)cc1,inactive
4,O=C(Cc1ccc2ccccc2c1)Nc1ccc(S(=O)(=O)Nc2nccs2)cc1,inactive
5,Cc1ccc(S(=O)(=O)Nc2ccccc2C(=O)Nc2nc(-c3ccc(Cl)cc3)cs2)cc1,8.33 µM (active)
6,Cc1ccc(S(=O)(=O)Nc2ccccc2C(=O)Nc2nc(-c3ccccc3)co2)cc1,5.9 µM (active)
7,CC1(C)CC(C(=O)Nc2ccc([S+](=O)([O-])Nc3nccs3)cc2)C1,inactive
8,CC(=O)Nc1ccc(S(=O)(=O)Nc2nccs2)cc1,inactive
9,Cc1ccc(-c2cc(C(=O)Nc3ccc(C(=O)O)cc3)c3ccccc3n2)cc1C,inactive
10,COc1cc(Cl)ccc1C(=O)Nc1nc(-c2ccccc2)cs1,inactive
11,O=S(=O)(Nc1ccc(S(=O)(=O)Nc2nccs2)cc1)c1ccc2ccccc2c1,inactive
12,Clc1nc(CN2CCOCC2)nc2sc3c(c12)CCC3,inactive
13,Cc1ccc(S(=O)(=O)Nc2cnccc2C(=O)Nc2ccncc2)cc1,inactive
14,O=C(Nc1nc(-c2ccccc2)cs1)c1ccncc1NS(=O)(=O)c1ccc(N2CCCC2=O)cc1,inactive
15,Cc1ccc(S(=O)(=O)Nc2ccc(Br)cc2C(=O)Nc2nc(-c3ccccc3)cs2)cc1,4.69 µM (active)
16,Cc1ccc(-c2cc(C(=O)Nc3ccn[nH]3)c3ccccc3n2)cc1C,inactive
17,O=C(Nc1ccc([S+](=O)([O-])Nc2nccs2)cc1)C1CCNCC1,inactive
18,COc1ccc(C(=O)Nc2nc(-c3ccccc3)cs2)c(OC)c1,inactive
19,O=C(Nc1ccc(S(=O)(=O)Nc2nccs2)cc1)C1CCC2(CCC2)CC1,inactive
20,Cc1ccc(S(=O)(=O)Nc2ccccc2C(=O)Nc2ccc(-c3ccccc3)nc2)cc1,20.9 µM (active)

row,Structure (SMILES),Potency
1,Cc1ccc(S(=O)(=O)Nc2cc(C(F)(F)F)ccc2C(=O)Nc2nc(-c3ccccc3)cs2)cc1,2.96 µM (active)
2,COC(=O)c1ccccc1C(=O)Nc1nc(-c2ccccc2)cs1,inactive
3,Cc1ccc(-c2cc(C(=O)Nc3ccccc3Cl)c3ccccc3n2)cc1C,inactive
4,O=C(Nc1ccc(S(=O)(=O)Nc2nccs2)cc1)c1ccnc(-c2ccccc2)c1,inactive
5,Cc1ccc(S(=O)(=O)Nc2cc(C)ccc2C(=O)Nc2nc(-c3ccccc3)cs2)cc1,14.8 µM (active)
6,Cc1ccc(S(=O)(=O)NCCC(=O)Nc2nc(-c3ccccc3)cs2)cc1,inactive
7,O=[S+]([O-])(NCc1nccs1)c1ccc(Nc2nc(-c3ccccc3)cs2)cc1,inactive
8,Cc1ccc(-c2cc(C(=O)Nc3ccc(S(=O)(=O)NCc4nccs4)cc3)c3ccccc3n2)cc1C,inactive
9,Cc1ccc(S(=O)(=O)Nc2cc(F)c(F)cc2C(=O)Nc2nc(-c3ccccc3)cs2)cc1,2.96 µM (active)
10,Cc1ccc(-c2cc(C(=O)Nc3nc4ccccc4s3)c3ccccc3n2)cc1C,inactive
11,COc1ccc(-c2csc(NC(=O)c3ccccc3NS(=O)(=O)c3ccc(C)cc3)n2)cc1,18.7 µM (active)
12,O=C(Nc1nc(-c2ccccc2)cs1)c1ccccc1S(=O)(=O)Nc1nccs1,inactive
13,CC1CCC(C(=O)Nc2ccc([S+](=O)([O-])Nc3nccs3)cc2)CC1 (stereo not given),inactive
14,Cc1ccc(S(=O)(=O)Nc2cnccc2C(=O)Nc2ccccc2)cc1,inactive
15,Cc1ccc(S(=O)(=O)Nc2ccccc2C(=O)Nc2nc(-c3ccccc3)cs2)cc1,14.8 µM (active) and 11.8 µM (active)
16,CC(C)(C)OC(=O)N1CCC(C(=O)Nc2ccc([S+](=O)([O-])Nc3nccs3)cc2)CC1,inactive
17,O=C(Nc1ccc(S(=O)(=O)Nc2nccs2)cc1)C1CCC2(CC1)CC2,inactive
18,Cc1ccc(-c2cc(C(=O)Nc3ccc(S(N)(=O)=O)cc3)c3ccccc3n2)cc1C,inactive
19,Cc1ccc(S(=O)(=O)Nc2cnccc2C(=O)Nc2nc(-c3ccncc3)cs2)cc1,inactive
20,COc1cc(NS(=O)(=O)c2ccc(C)cc2)c(C(=O)Nc2nc(-c3ccccc3)cs2)cc1OC,inactive

# Reference: PubChem BioAssay (NCATS)
